# Experimental data reported in PubChem BioAssay (NCI).
# Compounds without any hit were thinned out: in the full panel of roughly 79,000, 15% have a hit. Values without a mark were called inactive. Active and inactive are the calls of the source. Rule as the data show it: active = growth inhibition above about 70%; inactive = the rest.
# Experiments:
# [1] = NCI Yeast Anticancer Drug Screen. Data for the wt1 strain (AID 149);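 also: 0% = growth of vehicle-treated wt1 cultures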; settings: S. cerevisiae wt1 strain (SPY 50644) growth inhibition, active compounds read high
# Outline: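 Compounds are added to wt1 yeast cultures. Growth is then measured. Inhibition is expressed relative to vehicle-treated controls.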
# [2] = NCI Yeast Anticancer Drug Screen. Data for the rad50EPP+ strain (AID 151);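 also: 0% = growth of vehicle-treated control cultures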; settings: S. cerevisiae rad50 mutant strain, active compounds read high
# Outline: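 Exposing the rad50EPP+ strain to each compound, growth was compared with vehicle-only cultures to give inhibition.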
# [3] = NCI Yeast Anticancer Drug Screen. Data for the mgt1 strain (AID 153); settings: S. cerevisiae mgt1 mutant growth inhibition, active compounds read high
# Outline: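 Genetically defined yeast (mgt1) treated with compound; inhibition of growth expressed against vehicle-treated controls.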
# [4] = NCI Yeast Anticancer Drug Screen. Data for the rad50 strain (AID 155);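 also: 0% = growth of vehicle-only cultures of the same strain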; settings: S. cerevisiae rad50 strain growth inhibition, active compounds read high
# Outline: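 Inhibition values express reduced yeast growth in compound-treated cultures relative to vehicle-treated controls.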
# [5] = NCI Yeast Anticancer Drug Screen. Data for the mec2-1 strain (AID 157); settings: S. cerevisiae mec2-1 strain, active compounds read high
# Outline: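 Readout is yeast growth inhibition, normalised to vehicle-treated controls, in the mec2-1 strain exposed to compound.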
# [6] = NCI Yeast Anticancer Drug Screen. Data for the rad14 strain (AID 159);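 also: 0% = growth of vehicle-treated control cultures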; settings: S. cerevisiae rad14 strain growth inhibition, active compounds read high
# Outline: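 A mutant yeast strain defective in DNA damage repair is treated with compound; inhibition of its growth is scored against untreated, vehicle-exposed cultures.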
# [7] = NCI Yeast Anticancer Drug Screen. Data for the sgs1 mgt1 strain (AID 161);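 also: 0% = growth of cultures given vehicle only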; settings: S. cerevisiae sgs1 mgt1 strain, active compounds read high
# Outline: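 This yeast growth screen uses a strain with defined DNA-repair lesions; compound-treated growth is compared with vehicle-treated growth.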
# [8] = NCI Yeast Anticancer Drug Screen. Data for the CLN2oe strain (AID 163);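 also: 0% = growth of vehicle-only control cultures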; settings: S. cerevisiae CLN2oe strain, active compounds read high
# Outline: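 Values reflect how much compound exposure reduced yeast growth, referenced to vehicle-exposed cells. Assay organism is a strain with a defined genetic change affecting cell-cycle control.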
# [9] = NCI Yeast Anticancer Drug Screen. Data for the cln2 rad14 strain (AID 165);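 also: 0% = growth equal to vehicle treated cultures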; settings: S. cerevisiae cln2 rad14 strain, active compounds read high
# Outline: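 Relative to vehicle controls, growth inhibition of compound-treated cln2 rad14 yeast was recorded.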
# [10] = NCI Yeast Anticancer Drug Screen. Data for the bub3 strain (AID 167); settings: S. cerevisiae bub3 mutant strain, active compounds read high
# Outline: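 Steps: expose the mutant yeast strain to compound; grow alongside vehicle-treated cultures; measure growth; express inhibition against the vehicle cultures.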
# [11] = NCI Yeast Anticancer Drug Screen. Data for the wt2 strain (AID 169);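 also: 0% = growth of vehicle-treated yeast cultures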; settings: S. cerevisiae wt2 strain growth inhibition, active compounds read high
# Outline: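 Values express reduction in yeast growth under compound treatment, referenced to vehicle-treated cells.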
# [12] = NCI Yeast Anticancer Drug Screen. Data for the mlh1 strain (AID 171);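 also: 0% = growth of vehicle-treated control cultures of the same strain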; settings: S. cerevisiae mlh1 strain growth inhibition, active compounds read high
# Outline: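 Steps: expose the defined-mutant yeast strain to compound; expose a parallel culture to vehicle; measure growth; express compound effect as inhibition relative to the vehicle culture.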
# [13] = NCI Yeast Anticancer Drug Screen. Data for the sgs1 strain (AID 173);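 also: 0% = growth of vehicle-only control cultures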; settings: S. cerevisiae sgs1 mutant, active compounds read high
# Outline: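 Treat defined-mutant yeast with compound; measure growth; calculate inhibition relative to vehicle-treated cells.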
# [14] = NCI Yeast Anticancer Drug Screen. Data for the mlh1 rad18 strain (AID 175); settings: S. cerevisiae mlh1 rad18 strain growth inhibition, active compounds read high
# Outline: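 Test agents were incubated with a yeast strain of defined genotype (DNA damage repair defect). Inhibition of growth was derived by comparison with vehicle-exposed cultures.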
# [15] = NCI Yeast Anticancer Drug Screen. Data for the rad18 strain (AID 177); settings: S. cerevisiae rad18 mutant growth inhibition, active compounds read high
# Outline: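 A genetically defined yeast mutant impaired in DNA damage repair was treated with test compounds, then its growth was measured against cultures receiving vehicle alone.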
# [16] = at 5.0 µM (retest, dose inferred, filed as 0.5)
# [17] = at 50.0 µM (retest, dose inferred, filed as 5.0)
smiles,measurement,setting,value
c1cncc(C(Nc2cccc3cccnc23)Nc2cccc3cccnc23)c1,growth inhibition,[1]; at 1.2 µM,0%
same,growth inhibition,[1]; at 3.7 µM,0%
same,growth inhibition,[1]; at 11.0 µM,1%
same,growth inhibition,[1]; at 33.0 µM,2%
same,growth inhibition,[1]; at 100.0 µM,0%
same,growth inhibition,[2]; at 1.2 µM,1%
same,growth inhibition,[2]; at 3.7 µM,14%
same,growth inhibition,[2]; at 11.0 µM,31%
same,growth inhibition,[2]; at 33.0 µM,47%
same,growth inhibition,[2]; at 100.0 µM,55%
same,growth inhibition,[3]; at 1.2 µM,4%
same,growth inhibition,[3]; at 3.7 µM,1%
same,growth inhibition,[3]; at 11.0 µM,3%
same,growth inhibition,[3]; at 33.0 µM,-70%
same,growth inhibition,[3]; at 100.0 µM,-45%
same,growth inhibition,[4]; at 1.2 µM,-103%
same,growth inhibition,[4]; at 3.7 µM,52%
same,growth inhibition,[4]; [16],25%
same,growth inhibition,[4]; at 11.0 µM,61%
same,growth inhibition,[4]; at 33.0 µM,76% (active)
same,growth inhibition,[4]; [17],44%
same,growth inhibition,[4]; at 50.0 µM,75.8% (active)
same,growth inhibition,[4]; at 100.0 µM,81% (active)
same,growth inhibition,[5]; at 1.2 µM,2%
same,growth inhibition,[5]; at 3.7 µM,1%
same,growth inhibition,[5]; [16],-26%
same,growth inhibition,[5]; at 11.0 µM,5%
same,growth inhibition,[5]; at 33.0 µM,12%
same,growth inhibition,[5]; [17],-2%
same,growth inhibition,[5]; at 50.0 µM,44.8%
same,growth inhibition,[5]; at 100.0 µM,15%
same,growth inhibition,[6]; at 1.2 µM,0%
same,growth inhibition,[6]; at 3.7 µM,9%
same,growth inhibition,[6]; at 11.0 µM,15%
same,growth inhibition,[6]; at 33.0 µM,25%
same,growth inhibition,[6]; at 100.0 µM,47%
same,growth inhibition,[7]; [16],28%
same,growth inhibition,[7]; [17],53%
same,growth inhibition,[7]; at 50.0 µM,54.4%
same,growth inhibition,[8]; at 1.2 µM,6%
same,growth inhibition,[8]; at 3.7 µM,3%
same,growth inhibition,[8]; at 11.0 µM,3%
same,growth inhibition,[8]; at 33.0 µM,3%
same,growth inhibition,[8]; at 100.0 µM,2%
same,growth inhibition,[9]; [16],1%
same,growth inhibition,[9]; [17],6%
same,growth inhibition,[9]; at 50.0 µM,27.9%
same,growth inhibition,[10]; at 1.2 µM,1%
same,growth inhibition,[10]; at 3.7 µM,4%
same,growth inhibition,[10]; [16],-10%
same,growth inhibition,[10]; at 11.0 µM,-7%
same,growth inhibition,[10]; at 33.0 µM,-11%
same,growth inhibition,[10]; [17],-12%
same,growth inhibition,[10]; at 50.0 µM,-13.8%
same,growth inhibition,[10]; at 100.0 µM,-8%
same,growth inhibition,[11]; at 1.2 µM,0%
same,growth inhibition,[11]; at 3.7 µM,9%
same,growth inhibition,[11]; at 11.0 µM,0%
same,growth inhibition,[11]; at 33.0 µM,2%
same,growth inhibition,[11]; at 100.0 µM,-1%
same,growth inhibition,[12]; at 1.2 µM,3%
same,growth inhibition,[12]; at 3.7 µM,1%
same,growth inhibition,[12]; at 11.0 µM,1%
same,growth inhibition,[12]; at 33.0 µM,4%
same,growth inhibition,[12]; at 100.0 µM,2%
same,growth inhibition,[13]; at 1.2 µM,11%
same,growth inhibition,[13]; at 3.7 µM,39%
same,growth inhibition,[13]; at 11.0 µM,59%
same,growth inhibition,[13]; at 33.0 µM,64%
same,growth inhibition,[13]; at 100.0 µM,62%
same,growth inhibition,[14]; [16],25%
same,growth inhibition,[14]; [17],40%
same,growth inhibition,[14]; at 50.0 µM,77.2% (active)
same,growth inhibition,[15]; at 1.2 µM,36%
same,growth inhibition,[15]; at 3.7 µM,89% (active)
same,growth inhibition,[15]; at 11.0 µM,92% (active)
same,growth inhibition,[15]; at 33.0 µM,94% (active)
same,growth inhibition,[15]; at 100.0 µM,94% (active)
